fixLJ activator: activators of Burkholderia fixLJ two-component system, primary screen, B. multivorans, GFP reporter; B. multivorans fixK-promoter GFP reporter, 18 h; stronger effect = higher value; z-score (test concentration not listed); hit rate 0.3% among 29,000;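 active = replicate mean overnight rise in green fluorescent reporter signal, 3 or more SD over negative controls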
Starred values were filed as active, the others as inactive. The full list was thinned out, with hits kept by preference.

SMILES	fixLJ activator
Cc1n[nH]c(C)c1Cc1n[nH]c(=O)n1C(C)c1ccc(F)cc1 (stereo not given)	-0.12
Cc1ccccc1Cn1c2ccccc2c2cnn(CC(=O)N3CCC(C)CC3)c(=O)c21	-2.83
Cc1ccsc1CN(CCN(C)C)C(=O)Nc1ccc(C#N)cc1F	-0.78
CCc1ccc(C2Sc3ccccc3NC3=C2C(=O)c2ccccc23)cc1 (stereo not given)	3.32*
Cc1ncn(C)c1C(=O)N1CCC(C(=O)O)(c2ccccc2)C1 (stereo not given)	-0.26
Cn1c2ccccc2c2cnn(CC(=O)NCc3ccc(Cl)cc3)c(=O)c21	-1.94
CC1CCc2noc(NC(=O)c3ccccc3[N+](=O)[O-])c2C1 (stereo not given)	3.56*
CN1CCN(C(=O)Cn2ncc3c4ccccc4n(Cc4ccc(Cl)cc4)c3c2=O)CC1	1.16
CC(C)c1ccc(C2Sc3ccccc3NC3=C2C(=O)c2ccccc23)cc1 (stereo not given)	2.65
COc1ccccc1C=CCN1CCC(c2cc(=O)[nH]c(C)n2)CC1	-0.44
CCn1ccnc1C1CCCN(C(=O)c2ccc(C)[nH]c2=O)C1 (stereo not given)	-1.05
COc1ccc(NCc2nc3ccccc3n2CCOc2ccccc2C)cc1	1
CC(C)n1cnnc1CCNC(=O)NCCNC(=O)c1ccccc1Cl	0.4
CSc1nn2c(=O)cc(CN3CCN(Cc4cccc(C)c4)C(=O)C3)nc2s1	-0.28
O=C(Nc1cccc(-n2cccn2)c1)C1Cc2ccccc2CN1 (stereo not given)	0.19
Cc1cc(NC(=O)C2CCCN(S(=O)(=O)c3ccc(Br)s3)C2)ccc1Br (stereo not given)	-1.05
O=C(CCC(F)(F)F)N1CCCC(c2nccn2Cc2ccccn2)C1 (stereo not given)	-2.02
COc1ccccc1CNC(=O)CCc1c(C)c2cc3c(C)c(C)oc3cc2oc1=O	3.47*
O=C(CN(CCc1ccccc1)S(=O)(=O)c1ccc(Br)cc1)NCc1ccc(Cl)cc1	0.62
CC(=O)c1ccc(NC(=O)C2CCCN(S(=O)(=O)c3ccc(Br)s3)C2)cc1 (stereo not given)	3.21*
COc1ccc(F)c(CN2CCCC3(CCN(CCCO)C3)C2=O)c1 (stereo not given)	-0.05
CC(NS(=O)(=O)CCOc1ccccc1)c1ncnn1C (stereo not given)	-0.38
CN(Cc1cnn(-c2ccc(F)cc2)c1)C(=O)c1ccc(Cn2cnnn2)cc1	-2.06
COC(=O)c1ccc(NC(=O)CN(CCc2ccccc2)S(=O)(=O)c2ccc(OC)cc2)cc1	3
Nc1nc(N2CCN(Cc3cncn3C3CCCCC3)CC2)cc(=O)[nH]1	-1.6
SMILES	fixLJ activator
CCCCNc1cc(NC2CCCCC2)c2c3c(onc13)-c1ccccc1C2=O	4.15*
CN(Cc1ccc2nonc2c1)C(=O)NCCCN1CCCC1	-1.23
Cn1c(CN2CCCCC2)nnc1C1CCCN(CCS(C)(=O)=O)C1 (stereo not given)	0.11
Cc1cc(C)c(Cn2c3ccccc3c3cnn(CC(=O)NCc4cccs4)c(=O)c32)c(C)c1	-0.87
O=C(O)c1ccc(NCc2nc3ccccc3n2CCOc2ccccc2Cl)cc1	0.09
COc1ccccc1CCNC(=O)CCc1c(C)c2cc3c(C)c(C)oc3cc2oc1=O	0.85
COc1ccccc1CNC(=O)CCc1c(C)c2ccc(OC)c(C)c2oc1=O	-1.88
CCc1noc(NC(=O)c2cc(-c3ccccc3)nn2C)c1C	0.73
CCNc1cc(N2CCN(C3CCCCC3)CC2)c2noc3c2c1C(=O)c1ccccc1-3	-1.12
Fc1ccc(NCc2nc3ccccc3n2CCOc2ccccc2Cl)cc1	3.32*
O=C(Cn1ncc2c3ccccc3n(Cc3ccc(Cl)cc3)c2c1=O)NCc1cccs1	8.25*
O=C(Nc1onc2c1CCCC2)c1ccc(Cl)cc1	-1.29
CCc1ccc(-c2cc(C(=O)N3C[C@@H]4COC[C@H](C3)N(C)C4)[nH]n2)cc1	-1.43
CNC(=O)c1ccc(S(=O)(=O)N2CCC(O)[C@@](CC3CC3)(C(=O)O)C2)cc1 (stereo not given in full)	-1.21
CC1CCN(C(=O)Cn2ncc3c4ccccc4n(Cc4ccc(Cl)cc4)c3c2=O)CC1	7.34*
O=C(Nc1cccc2cccnc12)c1ccccc1[N+](=O)[O-]	-1.96
CCCCN(CC)CCCNC(=O)Cn1ncc2c3ccccc3n(Cc3ccccc3F)c2c1=O	-1.62
C=CCCC(=O)N1CCC[C@]2(C1)CN(C(=O)CCC)CCC2O (stereo not given in full)	0.08
CCN(CC)CCNC(=O)Cn1ncc2c3ccccc3n(Cc3ccc(Cl)cc3)c2c1=O	3.53*
Cc1ccc(S(=O)(=O)N(CCc2ccccc2)CC(=O)Nc2ccc(Br)cc2)cc1	3.11*
O=C1c2ccccc2-c2onc3c(NCCO)cc(NC4CCCCC4)c1c23	-1.7
CC(=O)c1ccc(N2CCN(C(=O)C3CCCN(S(=O)(=O)c4ccc(Br)s4)C3)CC2)cc1 (stereo not given)	-1.07
O=C(c1ccc(F)cc1Cl)N1CCC(Cc2noc(C3CC3)n2)CC1	1.22
CCCCN(CC)CCCNC(=O)Cn1ncc2c3ccccc3n(C)c2c1=O	-1.77
